What was measured:
Assay in all cases: log2 ratio of Biotin-Ahx-Ub-VS probe labelling (fragment/DMSO); higher = less target engagement (more negative = stronger competition), active = hit call of the paper (q ≤ 0.05, log2 ratio ≤ -1)
Conditions in all cases: compound concentration: 200 uM; treatment time: 3 h
OTUD6B = molecular target: T1, OTUD6B (UniProt Q8N6M0)
T1 sequence (whole entry): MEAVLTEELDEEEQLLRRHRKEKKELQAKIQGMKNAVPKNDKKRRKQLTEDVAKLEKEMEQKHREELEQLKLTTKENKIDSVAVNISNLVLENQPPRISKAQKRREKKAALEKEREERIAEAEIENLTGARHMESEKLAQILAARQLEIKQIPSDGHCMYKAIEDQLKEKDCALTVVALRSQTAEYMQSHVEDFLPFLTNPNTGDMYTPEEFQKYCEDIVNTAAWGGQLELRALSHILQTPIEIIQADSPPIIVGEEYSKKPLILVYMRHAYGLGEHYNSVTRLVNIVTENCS
How it was run: (§1)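 Average log2 ratios of fragment over vehicle were obtained by unpaired t-test from global-median-normalised Spectronaut label-free quantities. Proteins with ≥2 unique peptides were included. HEK293T lysate (495 µg per sample) was treated in triplicate with fragment at 200 µM or vehicle for 3 h, then with Biotin-Ahx-Ub-VS at 0.5 µM final for 1 h, and labelled DUBs were NeutrAvidin-enriched and run by diaPASEF LC-MS/MS.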

OTUD7B = molecular target: T2, OTUD7B (UniProt Q6GQQ9)
T2 sequence (whole entry): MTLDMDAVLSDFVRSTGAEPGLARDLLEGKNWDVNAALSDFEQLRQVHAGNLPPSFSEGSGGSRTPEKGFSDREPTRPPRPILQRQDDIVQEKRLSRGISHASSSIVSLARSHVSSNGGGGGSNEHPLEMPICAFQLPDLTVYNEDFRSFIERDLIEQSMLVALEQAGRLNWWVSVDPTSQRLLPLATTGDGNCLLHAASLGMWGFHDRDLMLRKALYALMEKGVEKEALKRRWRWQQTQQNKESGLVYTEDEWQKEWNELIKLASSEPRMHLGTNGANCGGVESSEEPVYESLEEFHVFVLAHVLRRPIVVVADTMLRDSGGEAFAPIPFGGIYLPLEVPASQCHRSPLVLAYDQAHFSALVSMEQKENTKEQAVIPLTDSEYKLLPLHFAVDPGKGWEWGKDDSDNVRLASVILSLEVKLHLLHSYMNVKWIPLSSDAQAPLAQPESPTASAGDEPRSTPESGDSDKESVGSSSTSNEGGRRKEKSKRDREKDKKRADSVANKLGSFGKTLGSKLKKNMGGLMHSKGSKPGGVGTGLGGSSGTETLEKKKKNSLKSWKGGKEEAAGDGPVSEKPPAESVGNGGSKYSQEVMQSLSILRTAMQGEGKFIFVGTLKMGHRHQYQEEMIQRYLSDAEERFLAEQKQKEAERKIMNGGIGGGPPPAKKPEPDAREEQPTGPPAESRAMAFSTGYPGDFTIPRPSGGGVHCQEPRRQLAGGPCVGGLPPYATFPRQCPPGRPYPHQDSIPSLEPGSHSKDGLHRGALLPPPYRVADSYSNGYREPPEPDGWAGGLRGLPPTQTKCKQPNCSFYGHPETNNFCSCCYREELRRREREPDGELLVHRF
How it was run: as §1

PRPF8 = PRPF8 (UniProt Q6P2Q9)
How it was run: as §1

PSMD7 = molecular target: T3, PSMD7 (UniProt P51665)
T3 sequence (whole entry): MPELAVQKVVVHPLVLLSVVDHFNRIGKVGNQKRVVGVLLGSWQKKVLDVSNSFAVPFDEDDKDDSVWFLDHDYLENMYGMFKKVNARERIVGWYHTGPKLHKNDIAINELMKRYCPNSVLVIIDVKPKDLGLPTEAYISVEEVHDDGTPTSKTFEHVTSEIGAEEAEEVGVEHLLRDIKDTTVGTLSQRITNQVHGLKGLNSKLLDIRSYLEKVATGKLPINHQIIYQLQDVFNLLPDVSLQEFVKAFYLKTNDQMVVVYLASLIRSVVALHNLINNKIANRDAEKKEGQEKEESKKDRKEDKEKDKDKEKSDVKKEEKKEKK
How it was run: as §1

UCHL1 = UCHL1 (UniProt P09936)
How it was run: as §1

UCHL3 = molecular target: T4, UCHL3 (UniProt P15374)
T4 sequence (whole entry): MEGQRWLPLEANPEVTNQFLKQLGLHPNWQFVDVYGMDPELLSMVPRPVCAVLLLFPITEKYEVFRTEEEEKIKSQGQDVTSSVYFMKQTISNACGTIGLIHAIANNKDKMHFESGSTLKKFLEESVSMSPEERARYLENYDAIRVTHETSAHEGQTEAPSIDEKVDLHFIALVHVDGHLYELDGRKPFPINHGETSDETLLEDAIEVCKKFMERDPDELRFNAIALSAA
How it was run: as §1

UCHL5 = molecular target: T5, UCHL5 (UniProt Q9Y5K5)
T5 sequence (whole entry): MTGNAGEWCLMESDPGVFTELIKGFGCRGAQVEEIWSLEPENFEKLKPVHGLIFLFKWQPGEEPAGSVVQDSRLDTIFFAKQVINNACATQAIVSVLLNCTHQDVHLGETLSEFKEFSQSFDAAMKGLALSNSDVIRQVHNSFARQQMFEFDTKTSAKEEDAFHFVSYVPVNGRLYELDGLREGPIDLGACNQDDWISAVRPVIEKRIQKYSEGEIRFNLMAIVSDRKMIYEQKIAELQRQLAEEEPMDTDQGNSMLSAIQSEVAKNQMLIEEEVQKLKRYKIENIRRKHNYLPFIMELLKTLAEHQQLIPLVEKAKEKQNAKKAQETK
How it was run: as §1

USP10 = USP10 (UniProt Q14694)
How it was run: as §1

USP15 = molecular target: T6, USP15 (UniProt Q9Y4E8)
T6 sequence (whole entry): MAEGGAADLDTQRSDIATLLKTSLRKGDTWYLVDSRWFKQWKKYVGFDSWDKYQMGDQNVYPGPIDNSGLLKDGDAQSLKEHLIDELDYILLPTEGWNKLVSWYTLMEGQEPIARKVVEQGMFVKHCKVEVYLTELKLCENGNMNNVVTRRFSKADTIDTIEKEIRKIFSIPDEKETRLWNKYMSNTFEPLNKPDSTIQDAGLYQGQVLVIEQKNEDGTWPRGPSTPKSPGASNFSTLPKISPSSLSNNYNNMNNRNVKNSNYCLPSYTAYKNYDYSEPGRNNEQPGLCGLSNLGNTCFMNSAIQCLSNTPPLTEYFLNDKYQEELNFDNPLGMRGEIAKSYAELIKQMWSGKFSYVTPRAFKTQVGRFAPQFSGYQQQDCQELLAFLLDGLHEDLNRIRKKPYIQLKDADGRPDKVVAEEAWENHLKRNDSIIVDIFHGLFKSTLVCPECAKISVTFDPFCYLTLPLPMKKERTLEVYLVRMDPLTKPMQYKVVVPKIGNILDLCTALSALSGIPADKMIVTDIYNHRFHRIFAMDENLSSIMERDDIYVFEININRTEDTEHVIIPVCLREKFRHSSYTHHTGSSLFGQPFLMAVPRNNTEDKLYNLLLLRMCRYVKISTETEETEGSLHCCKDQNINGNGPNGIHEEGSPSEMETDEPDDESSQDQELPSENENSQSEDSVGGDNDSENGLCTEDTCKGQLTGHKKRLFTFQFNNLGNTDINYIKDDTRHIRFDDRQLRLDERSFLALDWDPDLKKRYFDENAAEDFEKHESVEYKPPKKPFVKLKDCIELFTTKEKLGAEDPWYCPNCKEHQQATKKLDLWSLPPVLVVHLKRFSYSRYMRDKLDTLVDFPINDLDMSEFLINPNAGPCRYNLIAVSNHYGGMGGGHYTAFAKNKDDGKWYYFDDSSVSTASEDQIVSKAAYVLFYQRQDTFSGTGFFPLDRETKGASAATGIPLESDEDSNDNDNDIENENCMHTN
How it was run: as §1

USP16 = USP16 (UniProt Q9Y5T5)
How it was run: as §1

Measured: log2 ratio of Biotin-Ahx-Ub-VS probe labelling

Chain of USP16 (Q9Y5T5 whole entry, looked up): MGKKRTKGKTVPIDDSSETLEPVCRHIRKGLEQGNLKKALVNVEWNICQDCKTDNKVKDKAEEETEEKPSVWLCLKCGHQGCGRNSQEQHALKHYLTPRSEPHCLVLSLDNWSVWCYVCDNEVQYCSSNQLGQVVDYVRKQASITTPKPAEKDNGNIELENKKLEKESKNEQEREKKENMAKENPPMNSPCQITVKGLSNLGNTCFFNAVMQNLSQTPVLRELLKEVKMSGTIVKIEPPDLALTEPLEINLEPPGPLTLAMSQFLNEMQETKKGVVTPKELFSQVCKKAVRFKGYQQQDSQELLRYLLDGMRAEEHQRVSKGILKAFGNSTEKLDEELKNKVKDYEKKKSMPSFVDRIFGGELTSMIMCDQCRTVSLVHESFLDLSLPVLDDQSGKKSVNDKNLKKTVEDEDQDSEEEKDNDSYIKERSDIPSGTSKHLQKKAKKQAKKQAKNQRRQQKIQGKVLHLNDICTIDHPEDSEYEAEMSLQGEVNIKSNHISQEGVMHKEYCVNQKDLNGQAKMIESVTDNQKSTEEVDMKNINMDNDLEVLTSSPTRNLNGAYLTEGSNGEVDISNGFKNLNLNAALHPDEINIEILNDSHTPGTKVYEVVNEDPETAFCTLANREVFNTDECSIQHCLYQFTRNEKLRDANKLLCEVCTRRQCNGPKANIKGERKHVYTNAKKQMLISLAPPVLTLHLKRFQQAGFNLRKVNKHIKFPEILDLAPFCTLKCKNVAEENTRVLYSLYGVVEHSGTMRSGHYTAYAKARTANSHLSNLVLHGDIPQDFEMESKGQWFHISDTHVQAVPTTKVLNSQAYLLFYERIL
Chain of UCHL1 (P09936 whole entry, looked up): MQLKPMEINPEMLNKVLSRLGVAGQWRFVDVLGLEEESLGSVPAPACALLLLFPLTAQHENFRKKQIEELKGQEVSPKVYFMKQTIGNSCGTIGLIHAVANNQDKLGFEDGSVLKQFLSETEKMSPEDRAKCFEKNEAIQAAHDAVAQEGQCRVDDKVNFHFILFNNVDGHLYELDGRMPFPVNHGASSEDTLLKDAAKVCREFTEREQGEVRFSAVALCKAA
Chain of USP10 (Q14694 whole entry): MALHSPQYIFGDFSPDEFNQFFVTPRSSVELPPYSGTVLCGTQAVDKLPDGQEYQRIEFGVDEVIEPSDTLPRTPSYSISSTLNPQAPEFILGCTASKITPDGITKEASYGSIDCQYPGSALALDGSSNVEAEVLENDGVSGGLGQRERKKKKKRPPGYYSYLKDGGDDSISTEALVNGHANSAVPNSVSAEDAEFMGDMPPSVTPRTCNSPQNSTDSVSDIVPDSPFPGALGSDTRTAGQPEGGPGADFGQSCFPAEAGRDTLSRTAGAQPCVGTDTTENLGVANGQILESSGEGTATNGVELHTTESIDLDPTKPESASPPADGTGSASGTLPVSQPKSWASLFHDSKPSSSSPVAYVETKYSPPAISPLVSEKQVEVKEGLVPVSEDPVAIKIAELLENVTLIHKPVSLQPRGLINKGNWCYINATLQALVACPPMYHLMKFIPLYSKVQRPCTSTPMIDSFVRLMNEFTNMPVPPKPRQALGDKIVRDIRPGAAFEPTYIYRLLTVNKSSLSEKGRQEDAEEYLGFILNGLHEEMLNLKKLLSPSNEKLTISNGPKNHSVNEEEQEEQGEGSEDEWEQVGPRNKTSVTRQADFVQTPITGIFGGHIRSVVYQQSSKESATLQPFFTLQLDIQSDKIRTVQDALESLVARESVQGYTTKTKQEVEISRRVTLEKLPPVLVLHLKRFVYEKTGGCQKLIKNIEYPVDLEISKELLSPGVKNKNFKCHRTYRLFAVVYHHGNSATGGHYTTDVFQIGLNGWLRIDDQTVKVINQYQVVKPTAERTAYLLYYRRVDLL

CN(C)S(=O)(=O)c1ccccc1CNC(=O)CCl
active: UCHL1 -1.18
inactive: OTUD6B -0.265 | OTUD7B -0.0445 | PRPF8 -0.0375 | PSMD7 -0.18 | UCHL3 0.0942 | UCHL5 -0.199 | USP10 -0.156 | USP15 -0.0655 | USP16 0.14

— the supplement of paper PMC11732987, “Enantioselective OTUD7B fragment discovery through chemoproteomics screening and high-throughput optimisation” (Communications Chemistry, 2025)
